From PubChem BioAssay AID1159577 (Broad Institute, 2015)
Out of some 1,300 compounds screened, about 240 (18%) were called active. Inconclusive results (about 8%) are left out. A selection follows. Results with a measured potency or affinity are listed apart. Unmarked numbers belong to inactive results. The rule behind the calls is not given here.

test: HepG2 cell cytotoxicity, dose response, cytotoxicity control, cherry-picked samples (AID 1159577); details: HepG2 cytotoxicity counterscreen, plate reader; series mostly up to 19.5 µM; activity change, negative = cytotoxicity: at the top concentration;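 note: 0% = neutral control wells and -100% = positive control wells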

Row | Compound | activity change, negative = cytotoxicity
1 | COc1ccc2c3c([nH]c2c1)[C@H](CO)N(Cc1ccc(F)cc1)CC31CCN(C(C)=O)CC1 | -5.36%
2 | CNC[C@H]1Oc2ncc(-c3ccc(OC)cc3)cc2C(=O)N([C@H](C)CO)C[C@H]1C | 22.7%
3 | C[C@@H]1CN([C@@H](C)CO)C(=O)c2cc(NC(=O)Nc3ccc4c(c3)OCO4)ccc2O[C@H]1CN(C)C(=O)Nc1cccc2ccccc12 | 14%
4 | C[C@H]1CN([C@@H](C)CO)S(=O)(=O)c2ccc(C#Cc3ccncc3)cc2O[C@H]1CN(C)S(=O)(=O)c1ccc(F)cc1 | 3.3%
5 | COc1ccccc1S(=O)(=O)N(C)C[C@@H]1Oc2cc(C#CCC(C)C)ccc2S(=O)(=O)N([C@@H](C)CO)C[C@H]1C | -3.25%
6 | C[C@@H]1CN([C@@H](C)CO)S(=O)(=O)c2ccc(/C=C/c3ccccc3)cc2O[C@H]1CN(C)C(=O)C1CC1 | -1.84%
7 | C[C@@H]1CN([C@@H](C)CO)S(=O)(=O)c2ccc(/C=C/c3ccccc3)cc2O[C@H]1CN(C)Cc1cccnc1 | -0.832%
8 | COc1cccc(NC(=O)N(C)C[C@@H]2Oc3cc(C#Cc4ccc(F)cc4)ccc3S(=O)(=O)N([C@H](C)CO)C[C@@H]2C)c1 | 4.81%
9 | CC(C)CC#Cc1ccc2c(c1)O[C@H](CN(C)S(=O)(=O)c1ccc(F)cc1)[C@@H](C)CN([C@@H](C)CO)S2(=O)=O | -9.19%
10 | COc1ccccc1S(=O)(=O)N(C)C[C@@H]1Oc2cc(C#CCC(C)C)ccc2S(=O)(=O)N([C@@H](C)CO)C[C@@H]1C | -3.02%
11 | COc1ccc(NC(=O)N(C)C[C@H]2Oc3cc(C#CCC(C)C)ccc3S(=O)(=O)N([C@H](C)CO)C[C@H]2C)cc1 | 1.72%
12 | COc1cccc(NC(=O)N(C)C[C@@H]2Oc3cc(C#Cc4ccc(F)cc4)ccc3S(=O)(=O)N([C@@H](C)CO)C[C@@H]2C)c1 | -5.78%
13 | CCCC(=O)N1CCC2(CC1)CN[C@@H](CO)c1[nH]c3cc(OC)ccc3c12 | 1.85%
14 | N#C[C@@H]1[C@H](c2ccccc2C2=CCCCC2)[C@@H](CO)N1S(=O)(=O)c1ccccc1 | -8.39%
15 | COc1ccc(C#Cc2ccc3c(c2)[C@@H]2[C@@H](CCN2C(=O)C2CC2)[C@H](CO)N3)cc1 | -15%
16 | COCC(=O)N1CC2(C1)CN(Cc1cccc(Cl)c1)[C@@H](CO)c1[nH]c3cc(OC)ccc3c12 | 8.31%
17 | CCC(=O)Nc1ccc2c(c1)OC[C@H](C)N(Cc1ccccn1)C[C@H](C)[C@H](OC)CN(C)C2=O | -6.77%
18 | CN(C)CC#Cc1cccc(-c2nc(C(=O)N[C@@H]3CCN(Cc4ccccc4)C3)cc3c2[C@H](CCO)N(S(=O)C(C)(C)C)C3)c1 (stereo partly drawn) | -9.7%
19 | COc1ccc(C#Cc2ccc3c(c2)O[C@@H](CN(C)S(=O)(=O)c2ccccc2F)[C@@H](C)CN([C@@H](C)CO)S3(=O)=O)cc1 | 18.1%
20 | COc1ccc2c3c([nH]c2c1)[C@H](CO)N(Cc1cc(F)ccc1F)CC31CCN(C(C)=O)CC1 | -5.87%
21 | CN1C[C@H]2[C@@H](c3ccccc31)[C@H](CO)N2Cc1ccccc1F | 2.08%
22 | COc1cccc(NC(=O)N2[C@@H](CO)[C@@H](c3ccccc3)[C@@H]2CNCC(C)C)c1 | -22.2%

Row | Compound | activity change, negative = cytotoxicity
23 | C[C@H](CO)N1C[C@H](C)[C@H](CN(C)C(=O)Nc2ccc(F)cc2)Oc2cc(/C=C/c3ccccc3)ccc2S1(=O)=O | -7.91%
24 | Cc1ccc(-c2ccc3c(c2)O[C@@H](CN(C)Cc2cccnc2)[C@@H](C)CN([C@@H](C)CO)S3(=O)=O)cc1 | -31.1%
25 | C[C@@H]1CN([C@H](C)CO)S(=O)(=O)c2ccc(-c3ccncc3)cc2O[C@H]1CN(C)Cc1ccc(Oc2ccccc2)cc1 | 6.58%
26 | C[C@H](CO)N1C[C@H](C)[C@H](CN(C)C(=O)Nc2cc(F)ccc2F)Oc2cc(/C=C/c3ccccc3)ccc2S1(=O)=O | -14.4%
27 | CCS(=O)(=O)N1CCC2(CC1)CN(Cc1ccc3c(c1)OCO3)[C@H](CO)c1[nH]c3cc(OC)ccc3c12 | 12.4%
28 | CCC(=O)N1[C@H](CO)[C@@H](c2ccccc2-c2cccc(C)c2)[C@@H]1C#N | -26.1% [at 21 µM]
29 | COc1ccccc1CNC(=O)C[C@H]1C[C@@H]2c3cc(NC(=O)Nc4ccc(C(F)(F)F)cc4)ccc3O[C@@H]2[C@@H](CO)O1 | -0.188%
30 | CO[C@H]1CN(C)C(=O)c2cc(NC(=O)C3CC3)ccc2OC[C@H](C)N(Cc2cccc(F)c2)C[C@H]1C | 1.64%
31 | O=C(c1ccccc1)N1CC[C@@H]2[C@@H](CO)Nc3ccc(-c4ccc(F)cc4)cc3[C@@H]21 | 5.88% [at 21 µM]
32 | COc1ccc(C#Cc2ccc3c(c2)O[C@@H](CN(C)C(=O)Nc2cccc(OC)c2)[C@@H](C)CN([C@@H](C)CO)S3(=O)=O)cc1 | 17.5%
33 | Cc1ccccc1S(=O)(=O)N1[C@H](CO)[C@@H](c2ccc(C#CC3CCCCC3)cc2)[C@@H]1C#N | 8.7%
34 | COCC(=O)N1CC2(C1)CN(Cc1cc(F)ccc1F)[C@H](CO)c1[nH]c3cc(OC)ccc3c12 | -3.42%
35 | CO[C@@H]1CN(C)C(=O)c2ccc(NC(=O)c3nc4ccccc4s3)cc2OC[C@H](C)N(Cc2ccncc2)C[C@@H]1C | 13.8%
36 | CO[C@@H]1CN(C)C(=O)c2ccc(NC(=O)c3nc4ccccc4s3)cc2OC[C@@H](C)N(Cc2cccnc2)C[C@H]1C | -15.2%
37 | CO[C@@H]1CN(C)C(=O)c2cc(NC(=O)c3nc4ccccc4s3)ccc2OC[C@@H](C)N(Cc2ccccc2)C[C@H]1C | 5.97%
38 | CO[C@@H]1CN(C)C(=O)c2ccc(NC(=O)c3nc4ccccc4s3)cc2OC[C@H](C)N(Cc2cccnc2)C[C@@H]1C | 3.62%
39 | CC(=O)N1CC[C@@H]2[C@@H](CO)Nc3ccc(C#Cc4ccccc4F)cc3[C@@H]21 | 12.8% [at 21 µM]
40 | C/C=C/c1ccc([C@@H]2[C@@H](CO)N(CC3CCCC3)C23CN(S(=O)(=O)CC)C3)cc1 | -6.49%
41 | COc1ccccc1CN1C[C@@H](C)[C@H](OC)CN(C)C(=O)c2ccc(NC(=O)Nc3ccccc3OC)cc2OC[C@H]1C | -18.3%
42 | C[C@@H]1CN([C@H](C)CO)C(=O)c2cccc(NC(=O)CCCCCC(=O)Nc3ccccc3N)c2O[C@@H]1CN(C)S(=O)(=O)c1ccccc1 | -16.8% [at 21 µM]
43 | Cc1ccccc1S(=O)(=O)N1[C@H](C#N)[C@@H](c2ccc(C#CC3CC3)cc2)[C@@H]1CO | -1.66%
